# Results filed as inconclusive are left out. Activity calls are given as the source filed them. How the source made its calls, unless noted: active means hit-call score of the fitted dose curve at least 0.9, where 1 is the maximum; inactive means score below 0.9.
# Assays:
# DIO2 (gene 1734) = assay: CCTE_GLTED_hDIO2: CCTE's human Deiodinase 2 (DIO2) Inhibition Assay, Great Lakes Toxicology and Ecology Division (GLTED) Lab (AID 2284050; active means hit-call score of the fitted dose curve at least 0.9, where 1 is the maximum)
# How it was run: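 Readout: absorbance from Sandell-Kolthoff detection of free iodide released by human DIO2 during a 3 h incubation with chemical. Cell-free format, n=3; activity fitted relative to DMSO negative control.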
# [1] = target: Estrogen receptor (Homo sapiens) (UniProt P03372); assay: CCTE_Deisenroth_AIME_384WELL_LUC_Shift: CCTE's 384-well Estrogen Receptor Transactivation Assay with AIME metabolic competence data shift (ERTA luciferase; difference in metabolism positive and negative), Deisenroth Lab (AID 2284041);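 further: shift is response with S9 minus without S9 so positive means metabolism raised ER signal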
# Sequence of Estrogen receptor (Homo sapiens) (P03372 whole entry, looked up): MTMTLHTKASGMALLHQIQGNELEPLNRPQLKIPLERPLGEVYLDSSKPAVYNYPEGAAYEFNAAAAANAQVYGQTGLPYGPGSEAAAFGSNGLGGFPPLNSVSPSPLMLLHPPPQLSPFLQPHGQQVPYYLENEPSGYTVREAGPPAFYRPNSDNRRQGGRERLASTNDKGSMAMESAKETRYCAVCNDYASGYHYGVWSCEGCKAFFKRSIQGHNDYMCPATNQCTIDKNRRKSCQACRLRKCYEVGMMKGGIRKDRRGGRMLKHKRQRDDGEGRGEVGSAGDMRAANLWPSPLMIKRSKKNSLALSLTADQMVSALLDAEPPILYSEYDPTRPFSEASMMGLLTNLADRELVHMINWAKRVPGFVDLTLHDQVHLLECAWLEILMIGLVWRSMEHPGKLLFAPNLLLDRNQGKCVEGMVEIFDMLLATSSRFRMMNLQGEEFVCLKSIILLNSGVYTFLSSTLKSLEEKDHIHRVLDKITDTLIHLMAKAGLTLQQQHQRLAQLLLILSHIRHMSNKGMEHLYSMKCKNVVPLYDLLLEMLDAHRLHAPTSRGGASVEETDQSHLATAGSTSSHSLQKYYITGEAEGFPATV
# How it was run: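 Chemicals (0.002–200 uM, 10 points) pre-incubated 2 h with alginate-encapsulated induced male Sprague Dawley rat liver S9 or S9-free, then medium applied 24 h to VM7Luc4E2 cells; luciferase. Endpoint is per-concentration difference, S9-positive minus negative.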
# [2] = CCTE_Shafer_MEA_dev_burst_rate: CCTE's Neural Network Formation Assay for Burst Rate, Shafer Lab (AID 2284042);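 on AC50: potency for loss of burst rate below DMSO control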
# How it was run: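 Primary rat cortical neurons on PEI-coated 48-well MEA plates (laminin added with cells at plating) (16 electrodes/well), exposed from plating to day 12, dosing renewed at DIV 5 and 9. Burst rate averaged over active electrodes, recorded DIV 5, 7, 9, 12, summarized as AUC; loss versus DMSO.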
# [3] = CCTE_Shafer_MEA_dev_bursting_electrodes_number: CCTE's Neural Network Formation Assay for Number of Bursting Electrodes, Shafer Lab (AID 2284043; active means hit-call score of the fitted dose curve at least 0.9, where 1 is the maximum;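 on AC50: potency is for loss of bursting electrodes relative to DMSO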)
# How it was run: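 Rat cortical primary neurons, 48-well MEA, 16 electrodes/well; dosing DIV 0–12, re-dosed with full media change DIV 5, 9. Recordings DIV 5/7/9/12, AxIS adaptive spike detector; bursting electrode = ≥1 burst/2 min. AUC across days; loss of signal vs DMSO.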
# [4] = CCTE_Shafer_MEA_dev_per_burst_interspike_interval: CCTE's Neural Network Formation Assay for Burst Interspike Interval, Shafer Lab (AID 2284044);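 further: mean spike spacing inside bursts as AUC over recordings on days 5 7 9 12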;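 on AC50: potency for a decrease of within-burst interspike interval below DMSO level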
# How it was run: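 Rat cortical primary cultures, 16 electrodes/well; compound from plating, renewed with full media change DIV 5 and 9. Spikes via adaptive detector; per-burst ISI well-mean over active bursting electrodes; AUC of DIV 5/7/9/12 recordings; loss-direction fit vs DMSO.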
# [5] = CCTE_Shafer_MEA_dev_burst_duration_mean: CCTE's Neural Network Formation Assay for Mean Burst Duration, Shafer Lab (AID 2284045);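 on AC50: curve fitted for loss meaning shorter burst duration than DMSO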
# How it was run: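 Rat cortical cultures, 1.5 x 10^5 cells/well with laminin drop; continuous dosing days 0–12, media plus treatment refreshed DIV 5, 9. AxIS adaptive spike detection; mean single-electrode burst duration, AUC over four recordings, negative direction vs DMSO.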
# [6] = CCTE_Shafer_MEA_dev_interburst_interval_mean: CCTE's Neural Network Formation Assay for Mean Interburst Interval, Shafer Lab (AID 2284046);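 further: well-mean interburst interval of bursting electrodes as AUC over four recording days; curve fitted for decrease in interburst interval relative to DMSO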
# How it was run: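 Recordings on days 5, 7, 9 and 12 give well-mean interburst interval across actively bursting electrodes, summarized as area under the curve. Cultures: rat cortical neurons, continuous exposure from day 0, compound renewed at feeds; decrease analyzed versus DMSO.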
# [7] = CCTE_Shafer_MEA_dev_inter_network_spike_interval_mean: CCTE's Neural Network Formation Assay for Mean Inter-network Spike Interval, Shafer Lab (AID 2284047);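 on AC50: potency for a decrease in mean inter-network spike interval below DMSO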
# How it was run: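 Primary rat cortical neurons on 16-electrode MEA wells, exposed from plating day 0 through DIV 12, compound renewed at DIV 5 and 9 media changes. Mean interval between network-spike peaks recorded DIV 5, 7, 9, 12; collapsed as trapezoidal AUC, fitted downward versus DMSO.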
# [8] = CCTE_Shafer_MEA_dev_network_spike_number: CCTE's Neural Network Formation Assay for Number of Network Spikes, Shafer Lab (AID 2284048);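 further: synchronized bursts across electrodes counted on days 5 7 9 12 and integrated as AUC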;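 on AC50: fit as a loss of signal meaning fewer network spikes than DMSO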
# How it was run: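 Rat cortical primary cultures on 48-well MEA (16 electrodes/well); continuous exposure DIV 0–12, full medium and treatment exchange DIV 5, 9. Readout: network spike count, AxIS adaptive detection, recordings DIV 5/7/9/12 collapsed to AUC; loss-of-signal fit, DMSO baseline.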
# [9] = CCTE_Shafer_MEA_dev_network_spike_peak: CCTE's Neural Network Formation Assay for Mean Number of Electrodes in Network Spike, Shafer Lab (AID 2284049);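 on AC50: fitted for loss of signal meaning fewer electrodes in network spikes than DMSO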
# How it was run: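 Network-spike peak electrode count from recordings on days 5, 7, 9 and 12 was combined as trapezoidal area under the curve. Rat cortical cultures were treated continuously from plating, with compound renewed at each feed (DIV 5, 9); fits versus DMSO.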
compound,measurement,setting,value
O=C(Oc1ccccc1)c1ccc(O)cc1,AC50,DIO2 (gene 1734),72200 nM (active)
CCC(=O)/C=C/C1C(C)=CCCC1(C)C (configuration not stated),AC50,DIO2 (gene 1734),93100 nM (active)
NCCCN1CCOCC1,outcome,[1],inactive
CN(C)CCCN,outcome,[1],inactive
N#Cc1ccc(CC(=NNC(=O)Nc2ccc(OC(F)(F)F)cc2)c2cccc(C(F)(F)F)c2)cc1,AC50,[2],240 nM (active)
same,AC50,[3],297 nM (active)
same,AC50,[4],301 nM (active)
same,AC50,[5],358 nM (active)
same,AC50,[6],63.2 nM (active)
same,AC50,[7],634 nM (active)
same,AC50,[8],763 nM (active)
same,AC50,[9],1120 nM (active)
CC(=O)OCCOC(C)=O,outcome,[1],inactive
CCCCCCCCCCCCCC(=O)O,outcome,[1],inactive
same,AC50,DIO2 (gene 1734),100000 nM (active)
O=Nc1ccc(Nc2ccccc2)cc1,AC50,DIO2 (gene 1734),64200 nM (active)
CN(C)C(=N)N=C(N)N,outcome,[2],inactive
same,outcome,[3],inactive
same,outcome,[4],inactive
same,outcome,[5],inactive
same,outcome,[6],inactive
same,outcome,[7],inactive
same,outcome,[8],inactive
same,outcome,[9],inactive
OCCOCCOCCOCCO,outcome,[1],inactive
CCCCCCCCCCCCCCCC(=O)OC[C@H](O)[C@H]1OC(=O)C(O)=C1O,AC50,DIO2 (gene 1734),27500 nM (active)
CCCCCCCCCCCCN,outcome,DIO2 (gene 1734),inactive
c1ccc2c(c1)c1cccc3ccc4cccc2c4c31,outcome,[2],inactive
same,AC50,[3],3330 nM (active)
same,outcome,[4],inactive
same,outcome,[5],inactive
same,outcome,[6],inactive
same,AC50,[7],18600 nM (active)
same,outcome,[8],inactive
same,outcome,[9],inactive
CC(C)=CCCC(C)=CCCC(C)=CCO,AC50,DIO2 (gene 1734),28500 nM (active)
CCCCCCCCCC=O,outcome,[1],inactive

# From PubChem BioAssay (EPA / NIEHS)
